Measurements reported in ChEMBL document CHEMBL3988442, “University of Dundee, Small-Polar-MMV Screening Library” (2021).
Screen size: about 66,000 compounds; about 960 (1.5%) showed an effect of 50% or more. The sample as a whole holds a higher share of strong results than the screen did.

Test system: Trypanosoma brucei
Assay: Trypanosoma brucei 72 hour study
Assay type: functional, organism-based
Parameters: scale not given: in the data most compounds retested in dose-response had high values

Cc1ccc(N(Cc2ccco2)C(=O)CC2=NN(C)C(=O)C2)cc1
Percent Effect (30 µM, 30.03 µM): -11.27%

COCC1N(C(=O)c2ccc3c(c2)OCCCO3)[C@H]2CC[C@]1(O)CC2 (some centres undefined)
Percent Effect (30.3 µM, […]): -35.32%

O=C(NCc1ccc(-c2ccn[nH]2)cc1)N1CCC(N2CCCC2)C1 (centres undefined)
Percent Effect (30 µM, 30.03 µM): 50.84%

NC(=O)C1CCN(C(=O)NCc2ccc(-c3ccn[nH]3)cc2)CC1
Percent Effect (30.3 µM, […]): -25.22%

CNC(=O)C1CCN(C(=O)NCc2ccc(-c3ccn[nH]3)cc2)CC1
Percent Effect (30.3 µM, […]): -16.44%

CN(C)C(=O)CC1CC2(CCN(Cc3ccoc3)CC2)c2ccccc21.O=C(O)C(F)(F)F (centres undefined)
Percent Effect (30 µM, 30.03 µM): -22.74%

CC(NCc1cn(CCC(N)=O)c2ccccc12)c1nncn1C (centres undefined)
Percent Effect (30.3 µM, […]): -49.32%

Cc1ccc(C(C)NCc2cn(CCC(N)=O)c3ccccc23)cc1C (centres undefined)
Percent Effect (30.3 µM, […]): 96.45%

CC(C)n1cnnc1CCNCc1cn(CCC(N)=O)c2ccccc12
Percent Effect (30.3 µM, […]): -18.24%

CC(CN1CCC2(CC1)N=C(c1cccnc1)NC2=O)c1ccccc1 (centres undefined)
Percent Effect (30 µM, 30.03 µM): 6.734%

COCC1CC2(CCN(C(=O)c3occc3C)CC2)CN1C(C)C.O=C(O)C(F)(F)F (centres undefined)
Percent Effect (30.3 µM, […]): -8.924%

CCCc1noc(CN2CCCC2c2ccsc2)n1 (centres undefined)
Percent Effect (30 µM, 30.03 µM): 55.39%

CCCc1noc(CCC(=O)N2CCCC2c2ccsc2)n1 (centres undefined)
Percent Effect (30 µM, 30.03 µM): -44.02%

CCCc1noc(CN2CCCC2c2noc(C3CC3)n2)n1 (centres undefined)
Percent Effect (30.3 µM, […]): -16.45%

CS(=O)(=O)NCc1cnc2n1CCN(Cc1cccs1)CC2.O=C(O)C(F)(F)F
Percent Effect (30 µM, 30.03 µM): -2.909%

N[C@H]1CN(C(=O)CCCc2ccc(F)cc2)C[C@@H]1C1CC1
Percent Effect (30 µM, 30.03 µM): 79.67%

CN(C)[C@H]1CN(C(=O)CCCc2ccc(F)cc2)C[C@@H]1C1CC1
Percent Effect (30 µM, 30.03 µM): 21.51%

O=C(O)[C@@H]1CN(C(=O)CCCc2ccc(F)cc2)C[C@H]1C1CC1
Percent Effect (30 µM, 30.03 µM): -8.475%

O=C(NCc1cccs1)[C@@H]1CC[C@@H]2[C@@H](CCN2c2ncccn2)O1.O=C(O)C(F)(F)F
Percent Effect (30 µM, 30.03 µM): -28.93%

CCC(Nc1ncccn1)c1cccnc1 (centres undefined)
Percent Effect (30 µM, 30.03 µM): -16.09%

CCC(Nc1ncccn1)c1ccc(OC)cc1 (centres undefined)
Percent Effect (30 µM, 30.03 µM): 62.75%

COc1ccc(C(CN2CCN(C)CC2)Nc2ncccn2)cc1 (centres undefined)
Percent Effect (30 µM, 30.03 µM): -24.12%

CCC(C)Oc1ccc(CNCCNS(C)(=O)=O)cc1Cl (centres undefined)
Percent Effect (30 µM, 30.03 µM): 0.13%

O=C(O)C(F)(F)F.O=C(O)C(F)(F)F.O=C1CC(c2ccncc2)C2(CCN(CCc3ccccc3)CC2)N1 (centres undefined)
Percent Effect (30 µM, 30.03 µM): 36.79%

CS(=O)(=O)N1CCC2(CC1)CC(NCC1CC1)c1ccccc12.O=C(O)C(F)(F)F (centres undefined)
Percent Effect (30.3 µM, […]): 3.499%

CN1CC2(CCCN(Cc3ccc(Oc4ccccc4)cc3)C2)OC1=O (centres undefined)
Percent Effect (30 µM, 30.03 µM): -7.898%

CN(Cc1cc(Br)cn1C)C(=O)Cc1cccnc1
Percent Effect (30 µM, 30.03 µM): 102.7%

CN(Cc1cc(Br)cn1C)C(=O)c1cccnc1
Percent Effect (30 µM, 30.03 µM): -39.03%

CN(Cc1cc(Br)cn1C)C(=O)Cc1cccc(O)c1
Percent Effect (30 µM, 30.03 µM): -57.62%

COc1ccc(CN2CC[C@H]3[C@H]2CC(=O)N3Cc2cccc(C)n2)cc1.O=C(O)C(F)(F)F.O=C(O)C(F)(F)F
Percent Effect (30.3 µM, […]): -40.33%

Cc1cc(N2CCN(C(=O)c3cc(Cl)c[nH]3)CC2)nc(N)n1
Percent Effect (30 µM, 30.03 µM): 109.2%

Cc1cc(N2CCN(C(=O)c3cc(Cl)c[nH]3)CC2)nc(C)n1
Percent Effect (30 µM, 30.03 µM): -21.87%

Cc1cc(N2CCN(C(=O)c3cc(Cl)c[nH]3)CC2)nc(C(C)C)n1
Percent Effect (30 µM, 30.03 µM): -55.97%

Cc1ccc(CN(CCCN(C)C)Cc2cnc(C)n2C)o1.O=C(O)CC(O)(CC(=O)O)C(=O)O
Percent Effect (30.3 µM, […]): -2.378%

CCn1c(C(=O)N2CCN(CC[S+](C)[O-])CC2)cc2ccccc21 (centres undefined)
Percent Effect (10 µM): -31.07%

CN(C)c1cccc(CNC(=O)Nc2cc(C#N)ccc2Cl)n1
Percent Effect (30.3 µM, […]): -223.5%

COc1ccc(C)c(NC(=O)NCc2cccc(N(C)C)n2)c1
Percent Effect (30.3 µM, […]): -277.4%

COc1ccc(NC(=O)NCc2cccc(N(C)C)n2)c(Cl)c1
Percent Effect (30.3 µM, […]): 103.9%

COCc1c(Cl)cccc1NC(=O)NCc1cccc(N(C)C)n1
Percent Effect (30.3 µM, […]): 55.78%

COc1cc(F)cc(NC(=O)NCc2cccc(N(C)C)n2)c1
Percent Effect (30.3 µM, […]): -613%

CC(=O)c1ccc(NC(=O)NCc2cccc(N(C)C)n2)cc1C
Percent Effect (30 µM, 30.03 µM): -17.1%

N#Cc1cccc(C(=O)N2CCC3(CCC(=O)N(C4CC4)C3)CC2)c1
Percent Effect (30 µM, 30.03 µM): -3.327%

O=C(O)C(F)(F)F.c1ccc(CN2CCc3c(CNc4nccs4)n[nH]c3C2)nc1
Percent Effect (30 µM, 30.03 µM): -34.93%

Cc1ccn(CCC(=O)N2CCCC2c2nnc(-c3scnc3C)o2)n1 (centres undefined)
Percent Effect (30.3 µM, […]): -1.608%

Cc1cnc(-c2nc(C3CCCN(Cc4ccccc4C)C3)no2)cn1.Cl (centres undefined)
Percent Effect (30.3 µM, […]): -19.46%

CCc1cc(-c2ccnc3c2ccn3C)nc(N2CCOCC2)n1
Percent Effect (30 µM, 30.03 µM): -28.1%

Cn1ccc2c(-c3cc(N4CCOCC4)ncn3)ccnc21
Percent Effect (30 µM, 30.03 µM): -20.01%

Cn1ccc2c(-c3cc(N)nc(N4CCOCC4)n3)ccnc21
Percent Effect (30 µM, 30.03 µM): 69.92%

CCNc1nc(C(=O)N(C)Cc2nc(CC)no2)cs1
Percent Effect (30 µM, 30.03 µM): -27.33%

CC(C)c1nc(C2CCCN2c2ccnc(C3CCCC3)n2)no1 (centres undefined)
Percent Effect (30.3 µM, […]): -51.91%

CC(C)c1nc(C2CCCN2c2cnc3cc(F)c(F)cc3n2)no1 (centres undefined)
Percent Effect (30.3 µM, […]): 85.34%

CC(C)c1nc(C2CCCN2c2cnc3ccccc3n2)no1 (centres undefined)
Percent Effect (30.3 µM, […]): -0.9034%

Cc1noc(C)c1CN1CCc2ncnc(-c3ccoc3)c2CC1.O=C(O)C(F)(F)F
Percent Effect (30.3 µM, […]): -51.79%

Cc1nc(CNCc2cccc(OC34CCCN(CC3)C4)c2)n[nH]1 (centres undefined)
Percent Effect (30 µM, 30.03 µM): 3.883%

Cc1cnccc1CNCc1ccc(OC23CCCN(CC2)C3)cc1 (centres undefined)
Percent Effect (30 µM, 30.03 µM): 6.423%

COc1cc(C#N)ccc1OC12CCCN(CC1)C2 (centres undefined)
Percent Effect (30 µM, 30.03 µM): -13.64%

c1ccc(Oc2ccc(OC34CCCN(CC3)C4)cc2)cc1 (centres undefined)
Percent Effect (30.3 µM, […]): 99.82%

c1ccc(Oc2cccc(OC34CCCN(CC3)C4)c2)cc1 (centres undefined)
Percent Effect (30.3 µM, […]): 99.26%

O=c1[nH]nc(CNCc2ccc(OC34CCCN(CC3)C4)cc2)[nH]1 (centres undefined)
Percent Effect (30 µM, 30.03 µM): -0.5692%

Cl.O=C(Nc1cccc(CNCc2cccs2)c1)C1CC1
Percent Effect (10 µM): -25.65%

O=C(CC1CCC2(CC1)CCN(Cc1ccncc1)CC2)N1CCCC1.O=C(O)C(F)(F)F
Percent Effect (30.3 µM, […]): -30.07%

CCCn1c(N2CCCC2)nc2c(C)nn(C)c2c1=O
Percent Effect (30.3 µM, […]): -10.23%

CCCn1c(N2CCCCC2)nc2c(C)nn(C)c2c1=O
Percent Effect (30.3 µM, […]): -27.42%

CCCn1c(N2CCCC(C)C2)nc2c(C)nn(C)c2c1=O (centres undefined)
Percent Effect (30.3 µM, […]): 99.54%
